Measured values as given in PubChem BioAssay AID2058 (Sanford-Burnham Center for Chemical Genomics, 2009).
In all, about 290,000 compounds went through this assay and about 150 (0.052%) were called active.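 Rule for the calls: active = inhibition of at least 50% with at least 30 cells and total cytoplasm GFP at most 10,000,000; inconclusive = under 30 cells or total GFP of 10,000,000 plus; inactive = the rest.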 What follows is part of a selection rich in actives, with near analogues and random picks from the rest. Potency and affinity values are given separately.

What follows are molecules tested against G-protein coupled receptor 35 (Homo sapiens) (UniProt Q9HC97) (assay: GPR35 antagonists blocking zaprinast-driven arrestin recruitment, primary screen, imaging, U2OS, beta-arrestin-GFP, zaprinast agonist (AID 2058)). Details: U2OS GPR35 beta-arrestin-GFP translocation imaging, zaprinast antagonism; at 10 µM; stronger effect = higher value.
Sequence of G-protein coupled receptor 35 (Homo sapiens) (Q9HC97 whole entry, looked up): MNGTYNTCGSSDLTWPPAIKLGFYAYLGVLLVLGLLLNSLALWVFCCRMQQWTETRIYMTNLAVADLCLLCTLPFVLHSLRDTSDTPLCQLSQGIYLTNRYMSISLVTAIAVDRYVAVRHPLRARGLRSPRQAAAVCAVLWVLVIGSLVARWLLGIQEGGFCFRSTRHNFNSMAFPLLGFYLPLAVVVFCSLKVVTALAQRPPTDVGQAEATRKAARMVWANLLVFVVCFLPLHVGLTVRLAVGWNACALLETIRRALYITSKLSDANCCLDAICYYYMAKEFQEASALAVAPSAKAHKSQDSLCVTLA

Row | Compound | inhibition
1 | CC(C)C(C)NC(=O)CN1C(=O)NC2(CCc3ccccc32)C1=O (centres undefined) | 9.4% (inactive)
2 | COC(=O)c1[nH]c2cccc(C)c2c1NC(=O)CN1CCN(C(=O)c2ccco2)CC1 | 21.8% (inactive)
3 | CC(C)[C@H](Nc1ccc(S(=O)(=O)N2CCOCC2)cc1[N+](=O)[O-])C(=O)OCC(=O)N(C(C)C)C(C)C | 11.5% (inactive)
4 | COc1ccc(C)cc1Nc1n[n+](-c2ccccc2)c(-c2ccc(SC)cc2)s1 | 20.4% (inactive)
5 | O=C(CSc1nnc(-c2ccc(F)cc2)o1)c1ccc2c(c1)OCCO2 | 11.5% (inactive)
6 | Cc1cc(SCC(=O)N/N=C/c2ccc(C(=O)O)cc2)nc2ccccc12 | 1.1% (inactive)
7 | CCOc1ccc(CN2CCN(Cc3cccc4nonc34)CC2CCO)cc1 (centres undefined) | 97.5% (active)
8 | FC(F)(F)c1ccccc1N/N=C/c1cccnc1 | -3.9% (inactive)
9 | Cc1cc(N2C(=O)C(O)=C(C(=O)c3ccc(C)o3)C2c2ccc([N+](=O)[O-])cc2)no1 (centres undefined) | 4.2% (inactive)
10 | Cc1nc(CC(=O)O)c(-c2ccccc2)s1 | -2.4% (inactive)
11 | O=C(Nc1ccc2c(c1)oc1ccccc12)C1CC1 | 1.2% (inactive)
12 | N#CC1=C(N)C(C#N)(C#N)C(c2ccncc2)C2CN(C(=O)OCc3ccccc3)CC=C12 (centres undefined) | -3% (inactive)
13 | CC(NC(=O)CN1CCCC1)C12CC3CC(CC(C3)C1)C2 (centres undefined) | 1.4% (inactive)
14 | COc1ccc(/C=C(\C#N)C(=O)NC(C)c2ccccc2)cc1O (centres undefined) | 9.9% (inactive)
15 | COc1cccc(C(=O)NC(=S)Nc2ccccc2N2CCCCC2)c1 | 9.4% (inactive)
16 | O=C(CCS(=O)(=O)c1ccc(Br)cc1)NCCc1ccccc1 | -8.4% (inactive)
17 | CCN(CC)S(=O)(=O)c1ccc(Cl)c(NC(=O)c2ccccc2C)c1 | 4.8% (inactive)
18 | Cc1ccc(-c2nc3ncccc3n2O)cc1 | 2.4% (inactive)
19 | O=C(CCN1C(=O)/C(=C/c2ccc3c(c2)OCO3)SC1=S)Nc1ccc(C(=O)O)cc1 | 0.4% (inactive)
20 | Oc1ccccc1C1=NN(c2ccccc2)C(c2ccc(F)cc2)C1 (centres undefined) | 1.5% (inactive)
21 | Cc1ccc(C2C3CSCC=C3C(C#N)=C(N)C2(C#N)C#N)cc1 (centres undefined) | 1.6% (inactive)
22 | CC1CCCC(C)N1C(=O)c1cc2ncc(CCCl)cn2n1 (centres undefined) | -11.5% (inactive)
23 | CCN(CC)c1ccc(/C=C(/C#N)C(=O)NC(C)C)o1 | 14.3% (inactive)

Row | Compound | inhibition
24 | COc1ccc(N2CCN(C3CC(=O)N(Cc4ccccc4)C3=O)CC2)cc1 (centres undefined) | 6.4% (inactive)
25 | COc1ccc(/C=C2/SC(=S)N(Cc3ccccc3)C2=O)cc1O | -18.7% (inactive)
26 | CCCCOc1ccc(C2C3CN(C(=O)OCC)CC=C3C(C#N)=C(N)C2(C#N)C#N)cc1OC (centres undefined) | -1.9% (inactive)
27 | CC(NS(=O)(=O)OCC(Cl)(Cl)Cl)c1ccc(Br)cc1 (centres undefined) | 2.8% (inactive)
28 | Cc1ccc(F)cc1NC(=O)CSc1nc(Nc2ccccc2)nc(N2CCOCC2)n1 | 17.7% (inactive)
29 | CC(C)CCN1CCNC(=O)C1CC(=O)NCCCN1CCOCC1 (centres undefined) | -0.8% (inactive)
30 | CC(C)CNS(=O)(=O)c1ccc2c(c1)OCCO2 | 13.4% (inactive)
31 | Cc1cc(/C=C(\C#N)c2nc3ccccc3[nH]2)c(C)n1C | -1.1% (inactive)
32 | Cc1ccc(/C=C2/SC(=S)N(CCCC(=O)Nc3ccc(O)cc3)C2=O)cc1 | 36.2% (inactive)
33 | COc1ccc(C(=O)NCCc2nnc(SCC(=O)Nc3ccc(Br)cc3)n2C)cc1 | 0.4% (inactive)
34 | CCn1c2ccccc2c2cc(NC(=O)c3ccc([N+](=O)[O-])cc3)ccc21 | -16.2% (inactive)
35 | Cc1cc(-c2nn(-c3ccccc3F)cc2CN2CCC(O)CC2)c(C)s1 | -0.9% (inactive)
36 | O=C(NCc1nnc(SCc2ccccc2)n1-c1ccccc1)C12CC3CC(CC(C3)C1)C2 | -5.7% (inactive)
37 | COc1ccc(/C=C/C(=O)NCC(=O)N/N=C/c2ccc(OC)cc2)cc1 | 9% (inactive)
38 | O=C(c1ccsc1)N1CCCC(Nc2ccc(F)c(F)c2)C1 (centres undefined) | 0% (inactive)
39 | Cc1cccc(/C=C2/S/C(=N/N=C3\CC4CCC3(C)C4(C)C)NC2=O)c1 (centres undefined) | 1.3% (inactive)
40 | N#C/C(=C/c1ccc(N2CCCCC2)o1)c1cccc(F)c1 | 55.7% (active)
41 | CCCN1C=CC(=CC=C(C#N)C#N)C=C1 | 59.2% (active)
42 | O=C(CSCc1ccc(Cl)cc1)Nc1ccc(Br)cc1C(=O)O | 2.2% (inactive)
43 | O=C(CSc1nnc(C2CCCCC2)o1)N1CCCCC1 | 11.7% (inactive)
44 | Cc1ccccc1Nc1nnc(SCC(=O)NCc2cccs2)s1 | 0% (inactive)
45 | CC(C)c1ccc(NC(=O)CSc2nc3ccsc3c(=O)n2CCC(=O)O)cc1 | 6.9% (inactive)
46 | O=c1c(Cc2ccc(F)cc2)c(O)ccn1Cc1cccc(Cl)c1 | -9.1% (inactive)

Row | Compound | inhibition
47 | CC1(C)CCCC2=C1CC1C(=O)N(O)C(=O)C1C2 (centres undefined) | 2.3% (inactive)
48 | Cc1ccc(Cn2ncc3c(N4CCN(c5ccc(C)cc5)CC4)ncnc32)cc1 | 1.6% (inactive)
49 | N#CC1=C(N)C(C#N)(C#N)[C@H](c2ccoc2)[C@H]2CN(Cc3ccccc3)CC=C12 | 9.6% (inactive)
50 | CCCOC(=O)c1ccc(Nc2cc(C)nc3ncnn23)cc1 | 11.5% (inactive)
51 | Cc1ccc(S(=O)(=O)N/N=C/c2cccc(OC3CSC3)c2)cc1 | 9.4% (inactive)
52 | COCCCNC(=S)N(CCCN(C)C)Cc1cc2cc3c(cc2[nH]c1=O)OCCO3 | -7.4% (inactive)
53 | CCc1ccc(C(C)NC(=O)c2ccc3c(c2)OCO3)cc1 (centres undefined) | -12.5% (inactive)
54 | O=S(=O)(Nc1ccc(O)c(NS(=O)(=O)c2ccccc2)c1)c1ccccc1 | -5.8% (inactive)
55 | COc1ccc(/C=C2\SC(=S)N(CCCC(=O)Nc3ccc(O)cc3)C2=O)cc1 | 44.8% (inactive)
56 | Cc1nn(C(C)C(=O)NCCc2ccco2)c(=O)c2nn(-c3ccccc3)c(C)c12 (centres undefined) | -4% (inactive)
57 | Cc1ccc(C(=O)C(C)OC(=O)c2cc3cc([N+](=O)[O-])ccc3oc2=O)cc1 (centres undefined) | -8.8% (inactive)
58 | O=S(=O)(NN1CCOCC1)c1cc(Cl)cc(Cl)c1O | -8.3% (inactive)
59 | COC(=O)c1sc(NC(=O)CSc2nnc(Cn3nnc4ccccc43)n2C)nc1C | 5.3% (inactive)
60 | CCN(CC)c1ccc2c(Cl)cc(=O)oc2c1 | 4.5% (inactive)
61 | CC[n+]1c(C=C2C=C(C)OC(C)=C2)sc2ccccc21 | 11.8% (inactive)
62 | Cc1[nH]c2ccccc2c1/C=C/C(=O)c1ccccc1 | 4.5% (inactive)
63 | O=C(O)COc1ccc(/C=C/C(=O)c2ccc3ccccc3c2)cc1 | 12.2% (inactive)
64 | CN(C)C=NC(=O)c1ccc(N2CCN(c3ncc(C(F)(F)F)cc3Cl)CC2)cc1 | 14.6% (inactive)
65 | COc1ccccc1/C=C/C(=C1/C(=O)N(c2ccccc2)N=C1C)c1ccc(C)cc1 | -2% (inactive)
66 | O=C(/C=C/c1ccccc1)NC(NC(=S)Nc1cc(Cl)ccc1Cl)C(Cl)(Cl)Cl (centres undefined) | 27.8% (inactive)
67 | N#C/C(=C/c1ccc(N2CCOCC2)o1)c1ccc(Cl)cc1 | -12.2% (inactive)
68 | N#C/C(=C/c1ccc(N2CCOCC2)o1)c1ccc(Br)cc1 | 37.8% (inactive)
69 | CN1CC=C2C(C#N)=C(N)C(C#N)(C#N)[C@H](c3ccoc3)[C@H]2C1 | 74.6% (active)

Row | Compound | inhibition
70 | O=C(CCn1cccn1)Nc1ccc2c(c1)OCCO2 | 18.7% (inactive)
71 | COC(=O)c1cc(-c2ccc(Cl)cc2)n[nH]1 | 10.8% (inactive)
72 | N#C/C(=C/c1ccc(N2CCOCC2)o1)C(=O)NC1CCCCC1 | 9.2% (inactive)
73 | COc1ccc2nc(N=NC3=C(O)CC(C)(C)CC3=O)sc2c1 | 0.7% (inactive)
74 | O=C(CN1C(=O)S/C(=C/C=C/c2ccccc2)C1=O)Nc1ccc(C(=O)O)cc1 | -12.3% (inactive)
75 | CC(=O)N1CCc2cc(S(=O)(=O)CCC(=O)N3CCN(c4ccccc4F)CC3)ccc21 | 6.2% (inactive)
76 | NC(=O)c1cc2cc([N+](=O)[O-])ccc2oc1=O | -20% (inactive)
77 | CCn1c(CNC(=O)c2ccc(Cl)cc2)nnc1SCC(=O)N1CCOCC1 | -15.6% (inactive)
78 | COc1cc(C#N)ccc1OCC(=O)N1CCc2ccccc2C1 | 10.3% (inactive)
79 | COc1ccccc1OCCNC(=O)Nc1cc(F)c(F)cc1Cl | 3.6% (inactive)
80 | COc1ccc(-n2c(C)nnc2SCC(=O)N2CCOCC2)cc1 | -0.9% (inactive)
81 | CCOc1ccc(C2C(C(=O)c3ccc(C)o3)=C(O)C(=O)N2c2nc(C)c(C(=O)OC)s2)cc1 (centres undefined) | 5.8% (inactive)
82 | Cc1cccc(N=Cc2[nH]c3ccc(Br)c(Cl)c3c2O)c1 | 54% (active)
83 | Cc1cc(-c2nn(-c3ccccc3F)cc2CN2CCCC(CO)C2)c(C)s1 (centres undefined) | 19.6% (inactive)
84 | O=C(CCN1C(=O)S/C(=C/c2ccccc2)C1=O)Nc1ccc(C(=O)O)c(O)c1 | 13.4% (inactive)
85 | Cc1ccc(NC(=O)C(C)Sc2nnc(-c3cccnc3)n2-c2ccccc2)cc1 (centres undefined) | -0.8% (inactive)
86 | O=C(COC(=O)Cn1cnc2ccccc2c1=O)Nc1cc(Cl)ccc1[N+](=O)[O-] | -6.5% (inactive)
87 | Fc1ccc(-[n+]2nc(Nc3ccccc3)sc2-c2ccc(OCc3ccccc3)cc2)cc1 | 8.3% (inactive)
88 | CCn1c(CC(=O)Nc2ccccc2F)nnc1SCC(=O)N1CCN(c2ccccc2)CC1 | -10.6% (inactive)
89 | Cc1ccc(NC(=O)C2C(c3ccccc3)C=CC(c3ccccc3)C2C(=O)O)cc1 (centres undefined) | -4.3% (inactive)
